# Results: PMC7862700, “An all-to-all approach to the identification of sequence-specific readers for epigenetic DNA modifications on cytosine”
# Experiments:
# Assay in all cases: DAPPL (digital affinity profiling via proximity ligation, sequencing); 10 mM Tris-HCl pH 7.5, 50 mM NaCl, 1 mM DTT, 4% glycerol, room temperature, 30 min; GST-TFs on glutathione beads, 16-mer random dsDNA library, 0.1% formaldehyde crosslink after washing; high values mean tight binding
# [1] = target: T1, FLI1 (Homo sapiens, UniProt Q01543 1-452); details: protein: recombinant; tags: N-terminal GST; dsDNA, one strand shown
# T1 sequence: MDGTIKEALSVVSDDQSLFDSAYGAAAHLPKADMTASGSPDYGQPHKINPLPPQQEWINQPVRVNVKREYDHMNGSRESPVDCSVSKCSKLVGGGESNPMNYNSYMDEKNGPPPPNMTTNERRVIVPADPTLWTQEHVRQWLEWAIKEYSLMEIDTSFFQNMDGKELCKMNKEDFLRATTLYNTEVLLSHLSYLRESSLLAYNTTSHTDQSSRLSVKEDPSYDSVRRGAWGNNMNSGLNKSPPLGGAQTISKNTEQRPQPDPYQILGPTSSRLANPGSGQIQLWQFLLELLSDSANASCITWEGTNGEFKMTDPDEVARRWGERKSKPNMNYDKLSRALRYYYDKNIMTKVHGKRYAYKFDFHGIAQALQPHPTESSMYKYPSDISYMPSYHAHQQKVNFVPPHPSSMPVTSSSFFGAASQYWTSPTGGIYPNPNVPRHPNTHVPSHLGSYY
# Outline: (§1)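 Pools were built from human transcription factors expressed in yeast as GST fusions, captured on glutathione beads and DNA-barcoded, along with a tag-only sample. Incubation with 200 nmole of a 16-mer random double-stranded DNA library lasted 30 min at room temperature in Tris/NaCl/DTT/glycerol buffer, and was followed by washing, 0.1% formaldehyde crosslinking, proximity ligation, PCR amplification and Illumina NextSeq500 sequencing. Binding signal is the quotient of each hexamer's read frequency for a factor and its frequency for the tag-only sample.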
# [2] = target: T2, ELK1 (Homo sapiens, UniProt P19419 1-428); details: protein: recombinant; tags: N-terminal GST; dsDNA, one strand shown
# T2 sequence: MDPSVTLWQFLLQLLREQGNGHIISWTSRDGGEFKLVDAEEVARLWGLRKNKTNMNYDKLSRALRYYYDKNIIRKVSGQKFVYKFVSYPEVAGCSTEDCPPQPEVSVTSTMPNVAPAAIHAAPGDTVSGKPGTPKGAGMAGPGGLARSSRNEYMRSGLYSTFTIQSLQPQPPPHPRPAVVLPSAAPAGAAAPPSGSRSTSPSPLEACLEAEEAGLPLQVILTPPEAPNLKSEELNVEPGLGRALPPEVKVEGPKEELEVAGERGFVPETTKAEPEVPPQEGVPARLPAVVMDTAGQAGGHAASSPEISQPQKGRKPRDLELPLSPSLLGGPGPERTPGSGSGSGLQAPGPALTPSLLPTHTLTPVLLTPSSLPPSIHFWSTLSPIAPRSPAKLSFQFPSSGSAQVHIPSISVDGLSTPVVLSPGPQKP
# Outline: as §1
# [3] = target: T3, GABPA (Homo sapiens, UniProt Q06546 1-454); details: protein: recombinant; tags: N-terminal GST; dsDNA, one strand shown
# T3 sequence: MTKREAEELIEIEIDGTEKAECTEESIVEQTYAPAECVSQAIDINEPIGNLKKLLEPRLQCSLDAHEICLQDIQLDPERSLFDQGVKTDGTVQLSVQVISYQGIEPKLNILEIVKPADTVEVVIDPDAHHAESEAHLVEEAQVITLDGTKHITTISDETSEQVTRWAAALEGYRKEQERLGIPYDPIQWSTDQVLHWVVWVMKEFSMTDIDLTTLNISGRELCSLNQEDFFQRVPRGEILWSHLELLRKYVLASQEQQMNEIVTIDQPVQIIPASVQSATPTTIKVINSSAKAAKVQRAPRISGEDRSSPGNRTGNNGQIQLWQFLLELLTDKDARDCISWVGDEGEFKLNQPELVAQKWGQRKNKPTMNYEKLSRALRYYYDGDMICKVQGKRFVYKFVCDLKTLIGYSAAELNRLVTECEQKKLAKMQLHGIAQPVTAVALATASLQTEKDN
# Outline: as §1
# [4] = target: T4, ERG (Homo sapiens, UniProt P11308 1-479); details: protein: recombinant; tags: N-terminal GST; dsDNA, one strand shown
# T4 sequence: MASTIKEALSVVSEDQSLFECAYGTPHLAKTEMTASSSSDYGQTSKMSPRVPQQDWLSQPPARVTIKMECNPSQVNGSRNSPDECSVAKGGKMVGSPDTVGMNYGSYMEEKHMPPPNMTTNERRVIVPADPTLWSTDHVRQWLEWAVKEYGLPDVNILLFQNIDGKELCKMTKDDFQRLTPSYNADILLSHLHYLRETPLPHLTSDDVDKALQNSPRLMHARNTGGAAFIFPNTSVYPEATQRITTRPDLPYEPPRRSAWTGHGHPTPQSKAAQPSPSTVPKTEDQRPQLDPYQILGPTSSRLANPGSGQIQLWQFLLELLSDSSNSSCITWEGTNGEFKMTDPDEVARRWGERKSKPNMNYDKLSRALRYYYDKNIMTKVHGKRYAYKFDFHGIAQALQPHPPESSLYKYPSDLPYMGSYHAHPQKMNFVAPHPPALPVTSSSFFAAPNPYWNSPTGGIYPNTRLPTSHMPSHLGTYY
# Outline: as §1
# [5] = target: ELF1 (Homo sapiens, UniProt P32519 1-619); details: protein: recombinant; tags: N-terminal GST; dsDNA, one strand shown
# Sequence of ELF1 (P32519 whole entry): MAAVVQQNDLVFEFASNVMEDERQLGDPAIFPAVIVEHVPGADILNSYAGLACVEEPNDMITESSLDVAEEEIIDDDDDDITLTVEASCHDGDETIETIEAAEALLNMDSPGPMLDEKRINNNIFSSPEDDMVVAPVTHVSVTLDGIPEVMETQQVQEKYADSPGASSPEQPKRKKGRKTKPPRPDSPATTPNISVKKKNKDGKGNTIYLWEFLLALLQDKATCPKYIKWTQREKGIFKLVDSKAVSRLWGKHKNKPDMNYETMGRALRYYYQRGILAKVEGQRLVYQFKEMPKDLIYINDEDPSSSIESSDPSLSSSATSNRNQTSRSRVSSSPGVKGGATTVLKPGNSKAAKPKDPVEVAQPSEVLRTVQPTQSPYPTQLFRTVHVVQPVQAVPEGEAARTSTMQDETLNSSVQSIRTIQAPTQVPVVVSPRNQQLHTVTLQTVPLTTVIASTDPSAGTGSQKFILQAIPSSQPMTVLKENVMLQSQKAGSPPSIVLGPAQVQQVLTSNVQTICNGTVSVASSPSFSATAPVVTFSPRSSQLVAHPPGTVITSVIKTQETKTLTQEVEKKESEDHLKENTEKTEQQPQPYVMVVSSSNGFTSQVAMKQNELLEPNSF
# Outline: as §1
# [6] = target: T5, EHF (Homo sapiens, UniProt Q9NZC4 1-300); details: protein: recombinant; tags: N-terminal GST; dsDNA, one strand shown
# T5 sequence: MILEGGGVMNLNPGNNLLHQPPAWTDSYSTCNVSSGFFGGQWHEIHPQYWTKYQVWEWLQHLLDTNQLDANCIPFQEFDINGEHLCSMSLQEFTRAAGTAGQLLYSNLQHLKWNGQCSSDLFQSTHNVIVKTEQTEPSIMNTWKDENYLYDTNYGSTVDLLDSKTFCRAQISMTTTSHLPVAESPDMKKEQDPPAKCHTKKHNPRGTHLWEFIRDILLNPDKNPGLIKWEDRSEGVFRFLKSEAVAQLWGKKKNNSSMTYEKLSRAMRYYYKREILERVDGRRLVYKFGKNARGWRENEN
# Outline: as §1
# [7] = target: SPI1 (Homo sapiens, UniProt P17947 1-270); details: protein: recombinant; tags: N-terminal GST; dsDNA, one strand shown
# Outline: as §1
# [8] = target: SPIB (Homo sapiens, UniProt Q01892 1-262); details: protein: recombinant; tags: N-terminal GST; dsDNA, one strand shown
# Sequence of SPIB (Q01892 whole entry): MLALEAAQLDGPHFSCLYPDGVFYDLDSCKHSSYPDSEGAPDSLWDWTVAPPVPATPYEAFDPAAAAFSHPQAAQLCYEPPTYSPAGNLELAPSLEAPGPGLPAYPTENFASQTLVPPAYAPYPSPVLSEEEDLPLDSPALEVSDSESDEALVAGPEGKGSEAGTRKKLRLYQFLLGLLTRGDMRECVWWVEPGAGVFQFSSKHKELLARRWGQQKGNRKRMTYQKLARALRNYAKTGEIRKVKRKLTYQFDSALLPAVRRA
# Outline: as §1
# [9] = target: T6, ELK3 (Homo sapiens, UniProt P41970 1-407); details: protein: recombinant; tags: N-terminal GST; dsDNA, one strand shown
# T6 sequence: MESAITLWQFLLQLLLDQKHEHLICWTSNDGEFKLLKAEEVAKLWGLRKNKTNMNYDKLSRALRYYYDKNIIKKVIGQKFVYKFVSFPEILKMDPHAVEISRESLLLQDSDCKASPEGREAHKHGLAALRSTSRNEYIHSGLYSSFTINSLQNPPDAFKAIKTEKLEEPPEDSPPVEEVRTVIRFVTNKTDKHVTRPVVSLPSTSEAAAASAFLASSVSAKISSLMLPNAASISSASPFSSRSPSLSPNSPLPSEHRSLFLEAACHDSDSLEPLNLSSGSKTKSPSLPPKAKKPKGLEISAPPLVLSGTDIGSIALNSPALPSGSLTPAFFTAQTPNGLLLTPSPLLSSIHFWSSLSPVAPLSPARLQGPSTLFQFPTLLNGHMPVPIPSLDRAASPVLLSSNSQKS
# Outline: as §1
# [10] = target: T7, FEV (Homo sapiens, UniProt Q99581 1-238); details: protein: recombinant; tags: N-terminal GST; dsDNA, one strand shown
# T7 sequence: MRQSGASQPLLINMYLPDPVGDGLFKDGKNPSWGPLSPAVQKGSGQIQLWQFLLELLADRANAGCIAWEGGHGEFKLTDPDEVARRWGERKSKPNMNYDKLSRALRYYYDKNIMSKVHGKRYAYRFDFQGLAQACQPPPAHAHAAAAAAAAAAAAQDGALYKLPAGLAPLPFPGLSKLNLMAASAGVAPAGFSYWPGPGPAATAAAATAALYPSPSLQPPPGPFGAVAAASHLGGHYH
# Outline: as §1
# [11] = target: ETV5 (Homo sapiens, UniProt P41161 1-510); details: protein: recombinant; tags: N-terminal GST; dsDNA, one strand shown
# Sequence of ETV5 (P41161 whole entry): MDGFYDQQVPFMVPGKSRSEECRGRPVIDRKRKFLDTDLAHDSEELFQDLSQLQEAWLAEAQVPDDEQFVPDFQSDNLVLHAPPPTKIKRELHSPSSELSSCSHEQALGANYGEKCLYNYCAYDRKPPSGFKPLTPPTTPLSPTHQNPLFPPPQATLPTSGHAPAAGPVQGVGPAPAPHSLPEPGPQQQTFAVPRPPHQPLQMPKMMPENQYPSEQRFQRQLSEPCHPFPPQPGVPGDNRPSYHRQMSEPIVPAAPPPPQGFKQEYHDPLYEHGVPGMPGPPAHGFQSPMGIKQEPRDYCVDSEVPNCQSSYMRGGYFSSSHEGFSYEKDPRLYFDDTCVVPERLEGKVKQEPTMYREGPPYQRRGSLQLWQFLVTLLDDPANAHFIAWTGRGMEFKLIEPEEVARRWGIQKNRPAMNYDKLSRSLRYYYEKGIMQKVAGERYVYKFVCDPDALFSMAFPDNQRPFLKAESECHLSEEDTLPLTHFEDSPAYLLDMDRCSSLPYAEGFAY
# Outline: as §1
# [12] = target: HSF1 (Homo sapiens, UniProt Q00613 1-529); details: protein: recombinant; tags: N-terminal GST; chain copies: 3; dsDNA, one strand shown
# Sequence of HSF1 (Q00613 whole entry): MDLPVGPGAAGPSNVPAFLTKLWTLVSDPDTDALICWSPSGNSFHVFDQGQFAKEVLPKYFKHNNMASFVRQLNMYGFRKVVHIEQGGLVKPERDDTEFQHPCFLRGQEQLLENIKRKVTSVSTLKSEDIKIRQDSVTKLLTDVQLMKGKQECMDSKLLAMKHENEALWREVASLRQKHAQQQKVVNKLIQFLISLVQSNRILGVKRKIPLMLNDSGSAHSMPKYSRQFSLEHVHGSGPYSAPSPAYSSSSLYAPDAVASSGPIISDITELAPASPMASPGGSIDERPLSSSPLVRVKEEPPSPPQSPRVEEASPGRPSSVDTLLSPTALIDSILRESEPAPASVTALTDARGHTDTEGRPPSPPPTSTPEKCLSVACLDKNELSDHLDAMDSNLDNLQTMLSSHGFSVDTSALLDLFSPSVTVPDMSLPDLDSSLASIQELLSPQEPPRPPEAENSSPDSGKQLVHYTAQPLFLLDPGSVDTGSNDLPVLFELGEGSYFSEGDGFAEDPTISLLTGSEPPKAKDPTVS
# Outline: as §1
# [13] = target: T8, SPIC (Homo sapiens, UniProt Q8N5J4 1-248); details: protein: recombinant; tags: N-terminal GST; dsDNA, one strand shown
# T8 sequence: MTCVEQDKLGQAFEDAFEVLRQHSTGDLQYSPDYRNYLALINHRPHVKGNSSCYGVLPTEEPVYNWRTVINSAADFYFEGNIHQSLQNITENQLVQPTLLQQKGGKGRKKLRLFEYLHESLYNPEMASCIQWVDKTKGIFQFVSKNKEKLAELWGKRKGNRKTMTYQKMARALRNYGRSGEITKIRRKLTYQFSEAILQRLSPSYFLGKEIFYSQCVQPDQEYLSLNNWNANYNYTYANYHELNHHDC
# Outline: as §1
# [14] = target: ELF4 (Homo sapiens, UniProt Q99607 1-663); details: protein: recombinant; tags: N-terminal GST; dsDNA, one strand shown
# Sequence of ELF4 (Q99607 whole entry): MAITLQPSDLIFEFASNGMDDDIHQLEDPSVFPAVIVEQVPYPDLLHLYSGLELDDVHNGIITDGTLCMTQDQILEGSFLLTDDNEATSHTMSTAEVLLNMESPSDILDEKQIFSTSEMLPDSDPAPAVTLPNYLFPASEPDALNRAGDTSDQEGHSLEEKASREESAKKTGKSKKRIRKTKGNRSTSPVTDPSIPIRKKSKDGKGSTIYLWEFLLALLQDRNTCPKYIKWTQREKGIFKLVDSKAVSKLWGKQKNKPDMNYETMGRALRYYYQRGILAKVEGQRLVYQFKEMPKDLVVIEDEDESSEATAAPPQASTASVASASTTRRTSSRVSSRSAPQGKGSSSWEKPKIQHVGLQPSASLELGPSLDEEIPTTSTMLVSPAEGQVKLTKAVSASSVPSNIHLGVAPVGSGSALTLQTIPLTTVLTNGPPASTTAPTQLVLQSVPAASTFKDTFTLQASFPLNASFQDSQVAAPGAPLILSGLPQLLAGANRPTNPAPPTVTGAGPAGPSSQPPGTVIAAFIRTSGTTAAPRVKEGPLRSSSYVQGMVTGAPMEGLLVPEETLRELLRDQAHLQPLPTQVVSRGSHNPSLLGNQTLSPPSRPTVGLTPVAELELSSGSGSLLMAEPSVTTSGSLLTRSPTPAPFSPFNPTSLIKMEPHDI
# Outline: as §1
# [15] = target: T9, ELK4 (Homo sapiens, UniProt P28324-2 1-405); details: protein: recombinant; tags: N-terminal GST; dsDNA, one strand shown
# T9 sequence: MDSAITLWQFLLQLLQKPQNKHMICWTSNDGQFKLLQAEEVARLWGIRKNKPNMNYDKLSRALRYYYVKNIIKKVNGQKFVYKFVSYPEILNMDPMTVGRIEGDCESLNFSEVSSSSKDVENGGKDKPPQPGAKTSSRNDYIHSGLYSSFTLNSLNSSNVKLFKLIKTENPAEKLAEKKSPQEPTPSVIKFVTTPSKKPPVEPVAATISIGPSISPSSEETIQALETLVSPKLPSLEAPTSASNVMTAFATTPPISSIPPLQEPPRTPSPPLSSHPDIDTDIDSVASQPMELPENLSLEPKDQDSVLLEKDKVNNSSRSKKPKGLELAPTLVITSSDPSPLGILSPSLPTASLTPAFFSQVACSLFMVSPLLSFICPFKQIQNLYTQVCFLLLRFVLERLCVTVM
# Outline: as §1
# [16] = target: T10, ETV2 (Homo sapiens, UniProt O00321 1-342); details: protein: recombinant; tags: N-terminal GST; dsDNA, one strand shown
# T10 sequence: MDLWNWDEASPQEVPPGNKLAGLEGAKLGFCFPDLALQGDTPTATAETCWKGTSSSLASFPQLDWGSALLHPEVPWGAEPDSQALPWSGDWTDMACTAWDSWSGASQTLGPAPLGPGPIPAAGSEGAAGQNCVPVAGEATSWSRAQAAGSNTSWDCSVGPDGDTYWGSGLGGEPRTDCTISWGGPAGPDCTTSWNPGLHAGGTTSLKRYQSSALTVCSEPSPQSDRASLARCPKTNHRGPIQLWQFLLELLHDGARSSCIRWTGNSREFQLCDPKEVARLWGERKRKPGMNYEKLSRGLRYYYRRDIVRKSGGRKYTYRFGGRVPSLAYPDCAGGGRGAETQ
# Outline: as §1
# [17] = target: T11, ELF3 (Homo sapiens, UniProt P78545 1-371); details: protein: recombinant; tags: N-terminal GST; dsDNA, one strand shown
# T11 sequence: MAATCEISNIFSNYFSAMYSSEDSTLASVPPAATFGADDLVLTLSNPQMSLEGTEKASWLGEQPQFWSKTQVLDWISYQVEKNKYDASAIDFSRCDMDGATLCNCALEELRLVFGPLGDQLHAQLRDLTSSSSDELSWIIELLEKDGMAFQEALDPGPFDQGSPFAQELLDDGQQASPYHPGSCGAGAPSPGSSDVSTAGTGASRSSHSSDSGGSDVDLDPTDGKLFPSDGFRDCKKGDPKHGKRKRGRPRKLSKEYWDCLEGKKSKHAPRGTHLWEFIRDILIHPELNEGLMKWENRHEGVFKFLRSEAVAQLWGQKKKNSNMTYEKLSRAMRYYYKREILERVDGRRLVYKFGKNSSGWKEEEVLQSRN
# Outline: as §1
# [18] = target: CRX (Homo sapiens, UniProt O43186 1-299); details: protein: recombinant; tags: N-terminal GST; dsDNA, one strand shown
# Sequence of CRX (O43186 whole entry): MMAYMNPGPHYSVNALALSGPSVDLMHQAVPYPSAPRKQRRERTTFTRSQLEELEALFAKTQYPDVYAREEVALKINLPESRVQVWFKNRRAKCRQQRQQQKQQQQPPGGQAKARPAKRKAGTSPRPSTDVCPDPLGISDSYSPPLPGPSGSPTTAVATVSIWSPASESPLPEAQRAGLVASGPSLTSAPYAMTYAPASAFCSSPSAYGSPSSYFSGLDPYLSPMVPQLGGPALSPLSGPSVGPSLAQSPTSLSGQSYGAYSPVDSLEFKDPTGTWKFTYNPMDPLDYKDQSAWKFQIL
# Outline: as §1
# [19] = target: ETV1 (Homo sapiens, UniProt P50549 1-477); details: protein: recombinant; tags: N-terminal GST; dsDNA, one strand shown
# Sequence of ETV1 (P50549 whole entry): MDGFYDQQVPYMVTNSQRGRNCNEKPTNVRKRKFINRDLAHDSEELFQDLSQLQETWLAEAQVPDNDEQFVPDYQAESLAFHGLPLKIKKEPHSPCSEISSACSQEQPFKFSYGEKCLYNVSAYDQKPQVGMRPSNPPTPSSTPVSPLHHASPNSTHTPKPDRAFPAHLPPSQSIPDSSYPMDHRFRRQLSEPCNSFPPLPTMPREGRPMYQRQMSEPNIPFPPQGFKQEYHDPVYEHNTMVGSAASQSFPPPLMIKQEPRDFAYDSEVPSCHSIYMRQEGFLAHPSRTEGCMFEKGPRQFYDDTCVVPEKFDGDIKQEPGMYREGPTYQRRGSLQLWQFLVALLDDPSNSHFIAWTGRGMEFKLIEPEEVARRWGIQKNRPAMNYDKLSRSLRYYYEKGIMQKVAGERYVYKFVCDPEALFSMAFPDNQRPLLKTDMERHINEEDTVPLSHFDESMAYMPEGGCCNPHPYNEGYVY
# Outline: as §1
sequence,measurement,setting,value
TTATTC,binding signal,[1],"1.48 fold enrichment (6-mer frequency, TF over GST control)"
same,binding signal,[2],"1.41 fold enrichment (6-mer frequency, TF over GST control)"
same,binding signal,[3],"1.38 fold enrichment (6-mer frequency, TF over GST control)"
same,binding signal,[4],"1.34 fold enrichment (6-mer frequency, TF over GST control)"
same,binding signal,[5],"1.3 fold enrichment (6-mer frequency, TF over GST control)"
same,binding signal,[6],"1.29 fold enrichment (6-mer frequency, TF over GST control)"
same,binding signal,[7],"1.33 fold enrichment (6-mer frequency, TF over GST control)"
same,binding signal,[8],"1.39 fold enrichment (6-mer frequency, TF over GST control)"
same,binding signal,[9],"1.45 fold enrichment (6-mer frequency, TF over GST control)"
same,binding signal,[10],"1.39 fold enrichment (6-mer frequency, TF over GST control)"
same,binding signal,[11],"1.33 fold enrichment (6-mer frequency, TF over GST control)"
same,binding signal,[12],"2.13 fold enrichment (6-mer frequency, TF over GST control)"
same,binding signal,[13],"1.45 fold enrichment (6-mer frequency, TF over GST control)"
same,binding signal,[14],"1.41 fold enrichment (6-mer frequency, TF over GST control)"
same,binding signal,[15],"1.31 fold enrichment (6-mer frequency, TF over GST control)"
same,binding signal,[16],"1.54 fold enrichment (6-mer frequency, TF over GST control)"
same,binding signal,[17],"1.24 fold enrichment (6-mer frequency, TF over GST control)"
same,binding signal,[18],"2.37 fold enrichment (6-mer frequency, TF over GST control)"
same,binding signal,[19],"1.36 fold enrichment (6-mer frequency, TF over GST control)"
